Experimental data as given in PubChem BioAssay AID922 (National Center for Advancing Translational Sciences (NCATS), 2007).
Inconclusive results are not listed. The source made the active and inactive calls. The call rests on the fitted dose curve; in most records, active means well fitted inhibition curve with a large enough effect in the signal ratio, with a control signal flat; inconclusive means small, poorly fitted or top-dose-only effect, or effect the other way; inactive means flat fitted curve, though single readings scatter; the % refers to the signal ratio.

Assay: Confirmation Concentration-Response Assay for Identification of Small Molecule Antagonists of Stat Signaling Pathway
Conditions: SIE-bla cells, IL-6 stimulated, beta-lactamase ratio, 5 h
Text: NIH Molecular Libraries Screening Centers Network [MLSCN] NIH Chemical Genomics Center [NCGC] MLSCN Grant: None NCGC Assay Overview: This assay is a retest of actives identified from the Stat signaling pathway assay (PubChem AID 446). The Stat assay is cell-based and measures Interleukin 6 (IL-6) mediated modulation of a beta-lactamase reporter gene controlled by a STAT inducible element (SIE-bla cells, Invitrogen). IL-6 is a cytokine that signals via the JAK/STAT pathway and is implicated in cancer and inflammation. SIE-bla cells are induced by IL-6 at 40 pM EC50 and inhibited by the pan JAK inhibitor, 2-(1,1-Dimethylethyl)-9-fluoro-3,6-dihydro-7H-benz[h]-imidaz[4,5-f]isoquinolin-7-one, at approximately 10 nM IC50. Plated cells were incubated overnight and on the following day, stimulated with 40 pM IL-6 for 5 hrs. The assay was stimulated with an EC50 of IL-6 to retest inhibitors of STAT signaling.
NCGC Assay Protocol Summary: Cells were trypsinized, washed in assay medium (AM, OPTI MEM with 0.5% fetal bovine serum, 0.1 mM nonessential amino acids, 1 mM sodium pyruvate, 10mM HEPES pH 7.3, 100U/ml penicillin, and 100 ug/ml streptomycin) and suspended at […] in AM. Approximately 2500 cells in 5 uL/well was dispensed into 1536-well plates and the cells were incubated overnight at 37 C. 23 nL of compound were delivered by a pin tool and 1 uL of IL-6 (40 pM final concentration in AM) was added. After plates were incubated at 37 C for 5 hrs, 1uL of detector mix (LiveBLAzerTM, Invitrogen) was added, the plates incubated at room temperature for 2.5 hrs, and fluorescence intensity at 460 and 530 nm emissions was measured at 405 nm excitation by an Envision (Perkin Elmer).

Row | SMILES | Potency
1 | CC[C@@H]1CN2CCc3cc(OC)c(OC)cc3[C@H]2C[C@@H]1C[C@@H]1NCCc2cc(OC)c(OC)cc21 | 0.398 µM (active)
2 | COc1ccc(C[C@@H]2C(=O)N[C@H](C)C(=O)N(C)[C@@H]3C(=O)N(C)[C@@H](Cc4ccc(O)c(c4)Oc4ccc(cc4)[C@H]3O)C(=O)N[C@@H](C)C(=O)N[C@H](C)C(=O)N2C)cc1 | 0.398 µM (active)
3 | C[C@]1(C(=O)O)[C@@H]2CC[C@@H](O2)[C@@]1(C)C(=O)O | 10 µM (active)
4 | CC(C)[C@H](CO)Nc1nc(Nc2cccc(Cl)c2)c2ncn(C(C)C)c2n1 | 5.01 µM (active)
5 | CC(C)C[C@H]1C(=O)N2CCC[C@H]2[C@]2(O)O[C@](NC(=O)[C@@H]3C=C4c5cccc6[nH]c(Br)c(c56)CC4N(C)C3)(C(C)C)C(=O)N12 (stereo partly specified) | 12.6 µM (active)
6 | CCn1cnc2c(Nc3cccc(Cl)c3)nc(N[C@@H]3CCCC[C@H]3N)nc21 | 3.98 µM (active)
